Experimental data published in PubChem BioAssay (EPA / NIEHS).
The source made the active and inactive calls. The calls were made as follows: active = hit-call score of the fitted dose curve at least 0.9, where 1 is the maximum; inactive = score below 0.9.

Key:
[1] = read-out: Pselectin, SELP (gene 6403); assay: BSK_4H_Pselectin: BioMAP Diversity Plus: 4H Assay for Pselectin Biomarker Activity (AID 2283026); conditions: primary human endothelial cells (HUVEC); actives raise or lower the signal
Outline: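 Primary human umbilical vein endothelial cells were treated 24 h, and cell-surface P-selectin was then quantified by ELISA. Bidirectional fit versus DMSO; cytotoxicity checked in parallel cultures by SRB total-protein staining.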

[2] = BSK_4H_SRB: Viability Assessment in the BioMAP Diversity Plus: 4H Assay (AID 2283027); conditions: primary human endothelial cells (HUVEC);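 as to AC50: curves fitted both ways versus DMSO so AC50 may be loss or gain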
Outline: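 Human umbilical vein endothelial cells, 24 h after chemical dosing; total protein measured by 0.1% sulforhodamine B staining after 10% TCA fixation, read at 560 nm. Bidirectional fitting against DMSO.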

[3] = BSK_BE3C_SRB: Viability Assessment in the BioMAP Diversity Plus: BE3C Assay (AID 2283028); conditions: primary human bronchial epithelial cells;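 as to AC50: fitted both ways so AC50 may mark signal gain or loss versus DMSO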
Outline: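 Primary human bronchial epithelium; chemical dosing, 24 h; 10% TCA fix, 0.1% SRB stain, A560; bidirectional fit vs DMSO baseline.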

[4] = read-out: Urokinase-type plasminogen activator receptor (uPAR), PLAUR (gene 5329); assay: BSK_4H_uPAR: BioMAP Diversity Plus: 4H Assay for Urokinase-type plasminogen activator receptor (uPAR) Biomarker Activity (AID 2283030); conditions: primary human endothelial cells (HUVEC); actives raise or lower the signal
Outline: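 HUVEC, 24 h post-dose; uPAR by ELISA; bidirectional fit vs DMSO baseline.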

[5] = read-out: Vascular endothelial growth factor receptor 2 (Homo sapiens) (UniProt P35968); assay: BSK_4H_VEGFRII: BioMAP Diversity Plus: 4H Assay for Vascular endothelial growth factor receptor 2 (VEGFR2) Biomarker Activity (AID 2283031); conditions: primary human endothelial cells (HUVEC); actives raise or lower the signal
Outline: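 HUVEC (human primary), 4H system; 24 h post-dose; VEGFRII by ELISA; bidirectional curve fit vs DMSO baseline; gain or loss of signal scored.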

[6] = read-out: Human Leukocyte Antigen - DR isotype (HLADR), HLA-DRA (gene 3122); assay: BSK_BE3C_HLADR: BioMAP Diversity Plus: BE3C Assay for Human Leukocyte Antigen - DR isotype (HLADR) Biomarker Activity (AID 2283032); conditions: primary human bronchial epithelial cells; actives raise or lower the signal
Outline: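 Human primary bronchial epithelial cells (BE3C system) exposed to compound for 24 hours; cell-surface HLA-DR measured by ELISA, fitted bidirectionally relative to DMSO. Total protein by SRB in parallel cultures tracked cytotoxicity.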

[7] = read-out: Vascular cell adhesion molecule 1 (VCAM1), VCAM1 (gene 7412); assay: BSK_4H_VCAM1: BioMAP Diversity Plus: 4H Assay for Vascular cell adhesion molecule 1 (VCAM1) Biomarker Activity (AID 2283033); conditions: primary human endothelial cells (HUVEC); actives raise or lower the signal
Outline: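 Primary human umbilical vein endothelial cells, 4H stimulation system, treated for 24 h; cell-surface VCAM-1 quantified by ELISA. Bidirectional fitting against DMSO; cytotoxicity tracked by SRB total-protein staining in parallel cultures.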

[8] = read-out: Monokine induced gamma interferon (MIG), CXCL9 (gene 4283); assay: BSK_BE3C_MIG: BioMAP Diversity Plus: BE3C Assay for Monokine induced gamma interferon (MIG) Biomarker Activity (AID 2283035); conditions: primary human bronchial epithelial cells; actives raise or lower the signal
Outline: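 Primary human bronchial epithelial cells treated for 24 h; MIG levels measured by ELISA, fitted bidirectionally versus DMSO. Parallel SRB total-protein staining assessed cytotoxicity.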

[9] = read-out: Transforming growth factor beta 1 (TGFb1), TGFB1 (gene 7040); assay: BSK_BE3C_TGFb1: BioMAP Diversity Plus: BE3C Assay for Transforming growth factor beta 1 (TGFb1) Biomarker Activity (AID 2283036); conditions: primary human bronchial epithelial cells; actives raise or lower the signal
Outline: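 Primary human bronchial epithelial cells dosed with chemical; TGF-b1 measured by ELISA 24 h after dosing. Bidirectional curve fitting against DMSO negative control; SRB total-protein staining in parallel cultures gauged cytotoxicity.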

[10] = read-out: Plasminogen activator inhibitor-1 (PAI1), SERPINE1 (gene 5054); assay: BSK_BE3C_PAI1: BioMAP Diversity Plus: BE3C Assay for Plasminogen activator inhibitor-1 (PAI1) Biomarker Activity (AID 2283037); conditions: primary human bronchial epithelial cells; actives raise or lower the signal
Outline: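 Primary human bronchial epithelial cells (BE3C system) exposed 24 h; PAI-1 quantified by ELISA. Parallel sulforhodamine B staining of total protein flags cytotoxicity. Bidirectional fit versus DMSO.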

[11] = read-out: urokinase plasminogen activator (uPA), PLAU (gene 5328); assay: BSK_BE3C_uPA: BioMAP Diversity Plus: BE3C Assay for urokinase plasminogen activator (uPA) Biomarker Activity (AID 2283038); conditions: primary human bronchial epithelial cells; actives raise or lower the signal
Outline: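 ELISA read-out of uPA in human lung primary bronchial epithelial cultures, 24 h post-dosing. Gain or loss of signal fitted bidirectionally relative to DMSO baseline; cytotoxicity checked in parallel cultures via SRB total protein stain.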

[12] = read-out: Urokinase-type plasminogen activator receptor (uPAR), PLAUR (gene 5329); assay: BSK_BE3C_uPAR: BioMAP Diversity Plus: BE3C Assay for Urokinase-type plasminogen activator receptor (uPAR) Biomarker Activity (AID 2283039); conditions: primary human bronchial epithelial cells; actives raise or lower the signal
Outline: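 Primary human bronchial epithelial cells dosed for 24 h; uPAR quantified by ELISA with bidirectional fitting against DMSO. Overt cytotoxicity assessed in parallel cultures by SRB total-protein staining (0.1% SRB, 560 nm).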

[13] = read-out: Interleukin-6 (IL6), IL6 (gene 3569); assay: BSK_CASM3C_IL6: BioMAP Diversity Plus: CASM3C Assay for Interleukin-6 (IL6) Biomarker Activity for (AID 2283040); conditions: primary human coronary artery smooth muscle cells; actives raise or lower the signal
[14] = read-out: Interleukin-8 (IL8), CXCL8 (gene 3576); assay: BSK_CASM3C_IL8: BioMAP Diversity Plus: CASM3C Assay for Interleukin-8 (IL8) Biomarker Activity (AID 2283042); conditions: primary human coronary artery smooth muscle cells; actives raise or lower the signal;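 also: IL-8 protein level quantified by ELISA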
[15] = read-out: Human Leukocyte Antigen - DR isotype (HLADR), HLA-DRA (gene 3122); assay: BSK_CASM3C_HLADR: BioMAP Diversity Plus: CASM3C Assay for Human Leukocyte Antigen - DR isotype (HLADR) Biomarker Activity (AID 2283043); conditions: primary human coronary artery smooth muscle cells; actives raise or lower the signal;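 also: cell-surface HLA-DR protein level quantified by ELISA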
[16] = read-out: Thrombomodulin, THBD (gene 7056); assay: BSK_3C_Thrombomodulin: BioMAP Diversity Plus: 3C Assay for Thrombomodulin Biomarker Activity (AID 2283029); conditions: primary human endothelial cells (HUVEC); actives raise or lower the signal
Outline: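 Human umbilical vein endothelial cells were exposed to chemicals for 24 h; cell-surface thrombomodulin quantified by ELISA, with bidirectional fitting against DMSO baseline.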

[17] = BSK_3C_Vis: BioMAP Diversity Plus: 3C Assay for Morphology Visualization (AID 2283025); conditions: primary human endothelial cells (HUVEC);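 also: fitted both ways so gain or loss versus DMSO counts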
Outline: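 Human umbilical vein endothelial cell morphology was inspected by light microscopy 24 h after chemical dosing; scored bidirectionally relative to DMSO.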

[18] = read-out: Interferon-gamma inducible Protein 10 (IP10), CXCL10 (gene 3627); assay: BSK_BE3C_IP10: BioMAP Diversity Plus: BE3C Assay for Interferon-gamma inducible Protein 10 (IP10) Biomarker Activity (AID 2283034); conditions: primary human bronchial epithelial cells; actives raise or lower the signal
Outline: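 Primary human bronchial epithelial cells, with IP-10 measured by ELISA 24 hours after chemical dosing. Bidirectional fit against DMSO; cytotoxicity checked by SRB total protein staining in parallel cultures.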

[19] = read-out: Tissue plasminogen activator (tPA), PLAT (gene 5327); assay: BSK_BE3C_tPA: BioMAP Diversity Plus: BE3C Assay for Tissue plasminogen activator (tPA) Biomarker Activity (AID 2283041); conditions: primary human bronchial epithelial cells; actives raise or lower the signal
Outline: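 Primary human bronchial epithelial cells in the BE3C system, exposed to compound for 24 h. tPA was quantified by ELISA; DMSO served as baseline, with gain or loss of signal fitted. Cytotoxicity checked in parallel cultures by SRB total-protein staining.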

Measured: AC50

CC(O)CC(C)(C)O (configuration not stated)
inactive: [1] | [2] | [3] | [4] | [5] | [6] | [7] | [8] | [9] | [10] | [11] | [12] | [13] | [14] | [15]

CCCCCCCCN(C)CCCCCCCC
inactive: [1] | [2] | [3] | [16] | [4] | [5] | [6] | [7] | [8] | [9] | [10] | [13] | [14] | [15]

CCCCCCCCCCCC[N+](C)(C)C
active: [1] 20 µM | [2] 26.9 µM | [3] 32 µM | [16] 5.28 µM | [4] 29.8 µM | [6] 28.3 µM | [7] 26.8 µM | [8] 33.1 µM | [10] 21.9 µM | [12] 33.9 µM | [14] 29.1 µM | [15] 14 µM
inactive: [5] | [13]

CCCCCCCCOc1ccc(C(=O)c2ccccc2)c(O)c1
active: [16] 7.71 µM
inactive: [17] | [1] | [2] | [3] | [4] | [5] | [6] | [7] | [18] | [8] | [9] | [13] | [14] | [15]

CCCCCc1ccc(N)cc1
active: [2] 11.7 µM | [4] 7.58 µM | [12] 5.56 µM
inactive: [17] | [1] | [3] | [5] | [6] | [7] | [8] | [9] | [13] | [14] | [15]

c1ccc2n[nH]nc2c1
inactive: [17] | [1] | [2] | [3] | [16] | [4] | [5] | [6] | [7] | [18] | [8] | [9] | [11] | [13] | [14] | [15]

O=C1c2ccccc2C(=O)N1CCc1noc(-c2ccc(CN3CCCCCC3)s2)n1
active: [1] 17.8 µM | [4] 22.8 µM
inactive: [2] | [3] | [16] | [5] | [6] | [7] | [8] | [9] | [12] | [13] | [14] | [15]

O=c1[nH]sc2ccccc12
active: [1] 5.54 µM | [2] 20 µM | [3] 37.1 µM | [16] 5.42 µM | [4] 20 µM | [6] 28.1 µM | [7] 7.17 µM | [18] 28 µM | [8] 32.3 µM | [9] 20 µM | [10] 37.2 µM | [13] 8.69 µM | [19] 11 µM | [14] 14.6 µM | [15] 5.36 µM
inactive: [5]

COc1cc(C(=O)NC2CCN(C)CC2)ccc1Nc1ncc2c(n1)N(C1CCCC1)CC(F)(F)C(=O)N2C
inactive: [16] | [5]
active: [1] 3.57 µM | [2] 13.5 µM | [3] 28.2 µM | [4] 7.45 µM | [6] 21.9 µM | [7] 7.23 µM | [8] 31.8 µM | [9] 18.5 µM | [10] 18.6 µM | [13] 8.51 µM | [14] 19.2 µM | [15] 9.13 µM

CCCC(=O)OCCC(C)C
inactive: [17] | [1] | [2] | [3] | [4] | [5] | [6] | [7] | [8] | [9] | [10] | [12] | [13] | [14] | [15]

CN1C(=O)N(c2ccccc2Br)Cc2cnc(Nc3ccc4c(c3)OCC(CO)O4)nc21 (configuration not stated)
inactive: [5]
active: [1] 6.75 µM | [2] 2.02 µM | [3] 28.1 µM | [4] 3.51 µM | [6] 28.5 µM | [7] 15.2 µM | [18] 19.3 µM | [8] 34.7 µM | [9] 20 µM | [11] 5.91 µM | [12] 1.23 µM | [13] 20 µM | [14] 14.3 µM | [15] 11.5 µM
